Where “and” joins values, the source holds several entries; their conditions need not be identical. Identical values can stand only once. The whole screen tested about 5,500 compounds, of which about 2,000 (36%) were called active. Inconclusive results (about 18%) are left out. Rule as the data show it: active = normalized growth mostly below about 0.91 (no sharp cut-off); inconclusive = no clear call, values can overlap the other calls; inactive = mostly above about 0.92. The list shows a part of the results.
Experiment: chemical genetic growth profiling, strain panel (AID 1159580);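 also: tested at 20 µM; growth read once vehicle control cultures reached saturation at 30 °C; 1 = growth at the plate median or of vehicle wells; lower values mean less growth of the strain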
Conditions: S. cerevisiae deletion strains, growth OD

Measured: normalized growth

CC(C[N+](C)(C)C)OC(N)=O (centres undefined)
inactive: locus YAL013W, strain DEP1, active compounds read low 0.991 | locus YAL021C, strain ccr4, active compounds read low 1.05 | locus YAL026C, strain drs2, active compounds read low 1.03 | locus YAL030W, strain snc1, active compounds read low 1.02 | locus YAL040C, strain CLN3, active compounds read low 1 | locus YBL061C, strain skt5, active compounds read low 1.03 | locus YBR009C, strain hhf1, active compounds read low 1.01 | locus YBR021W, strain FUR4, active compounds read low 1.01 | locus YBR023C, strain chs3, active compounds read low 1.03 | locus YBR171W, strain sec66, active compounds read low 1.05 | locus YBR229C, strain ROT2, active compounds read low 0.994 | locus YBR231C, strain swc5, active compounds read low 1.01 | locus YBR279W, strain paf1, active compounds read low 1.03 | locus YCL011C, strain gbp2, active compounds read low 1.01 | locus YCL016C, strain dcc1, active compounds read low 1.03 | locus YCL029C, strain bik1, active compounds read low 0.988 | locus YCL061C, strain MRC1 (second series), active compounds read low 1 | locus YCL061C, strain MRC1, active compounds read low 1.01 | locus YCL069W, strain vba3, active compounds read low 1.03 | locus YCR088W, strain abp1, active compounds read low 1.03 | locus YDL005C, strain med2, active compounds read low 1.01 | locus YDL035C, strain GPR1, active compounds read low 1.04 | locus YDL040C, strain nat1, active compounds read low 1.02 | locus YDL074C, strain BRE1, active compounds read low 0.947 | locus YDL101C, strain DUN1, active compounds read low 0.976 | locus YDL185W, strain tfp1, active compounds read low 0.981 | locus YDL192W, strain arf1, active compounds read low 0.983 | locus YDR001C, strain nth1, active compounds read low 1.03 | locus YDR069C, strain doa4, active compounds read low 1.01 | locus YDR101C, strain arx1, active compounds read low 0.991 | locus YDR137W, strain rgp1, active compounds read low 1.04 | locus YDR150W, strain NUM1, active compounds read low 1.01 | locus YDR159W, strain sac3, active compounds read low 0.982 | locus YDR162C, strain NBP2, active compounds read low 1.02 | locus YDR195W, strain ref2 1 | locus YDR297W, strain sur2, active compounds read low 1.02 | locus YDR318W, strain mcm21, active compounds read low 0.985 | locus YDR334W, strain swr1, active compounds read low 1.03 | locus YDR335W, strain msn5, active compounds read low 1.03 | locus YDR363W, strain ESC2, active compounds read low 0.974 | locus YDR388W, active compounds read low 0.992 | locus YDR392W, strain spt3, active compounds read low 0.962 | locus YDR502C, strain sam2, active compounds read low 0.991 | locus YEL003W, strain gim4, active compounds read low 1.01 | locus YEL037C, strain rad23, active compounds read low 1.04 | locus YEL061C, strain CIN8 (second series), active compounds read low 1.03 | locus YEL061C, strain CIN8, active compounds read low 0.995 | locus YER002W, strain NOP16, active compounds read low 1.02 | locus YER015W, strain faa2, active compounds read low 1.02 | locus YER016W, strain bim1, active compounds read low 1.02 | locus YER110C, active compounds read low 0.972 | locus YER111C, strain swi4, active compounds read low 1.04 | locus YER155C, strain BEM2 (second series), active compounds read low 0.998 | locus YER155C, strain BEM2, active compounds read low 0.986 | locus YER167W, strain BCK2, active compounds read low 1.01 | locus YFR010W, strain ubp6, active compounds read low 1.02 | locus YGL078C, strain dbp3, active compounds read low 0.982 | locus YGL086W, strain mad1, active compounds read low 0.984 | locus YGL167C, strain pmr1, active compounds read low 1.04 | locus YGL173C, strain kem1, active compounds read low 1.01 | locus YGL227W, strain vid30, active compounds read low 1.02 | locus YGL240W, strain doc1, active compounds read low 1.01 | locus YGL248W, strain PDE1, active compounds read low 0.987 | locus YGL253W, strain hxk2, active compounds read low 1.02 | locus YGR078C, strain PAC10, active compounds read low 0.986 and 0.968 | locus YGR135W, strain pre9, active compounds read low 0.987 | locus YGR229C, strain SMI1, active compounds read low 1.03 | locus YGR252W, strain gcn5, active compounds read low 1.04 | locus YHR013C, strain ard1, active compounds read low 1.03 | locus YHR027C, strain rpn1, active compounds read low 1.03 | locus YHR030C, strain SLT2, active compounds read low 0.991 and 0.986 | locus YHR079C, strain IRE1 (second series), active compounds read low 0.975 | locus YHR079C, strain IRE1, active compounds read low 0.976 | locus YHR094C, strain hxt1, active compounds read low 0.982 | locus YHR129C, strain ARP1, active compounds read low 0.988 | locus YHR142W, strain chs7, active compounds read low 1.04 | locus YHR200W, strain rpn10, active compounds read low 0.987 | locus YIL066C, strain RNR3, active compounds read low 1.01 | locus YIL073C, strain SPO22, active compounds read low 1.04 | locus YIL125W, strain kgd1, active compounds read low 0.979 | locus YIR030C, strain dcg1, active compounds read low 0.976 | locus YJL092W, strain hpr5, active compounds read low 1.02 | locus YJL095W, strain BCK1 (second series), active compounds read low 1.05 | locus YJL095W, strain BCK1, active compounds read low 0.985 and 0.982 | locus YJL115W, strain asf1, active compounds read low 1.04 | locus YJL129C, strain trk1, active compounds read low 1.04 | locus YJL134W, strain LCB3, active compounds read low 0.989 | locus YJL154C, strain vps35, active compounds read low 1.03 | locus YJL164C, strain tpk1, active compounds read low 1.03 | locus YJL166W, strain qcr8, active compounds read low 1.01 | locus YJL168C, strain set2, active compounds read low 0.981 | locus YJL187C, strain SWE1 (second series), active compounds read low 0.987 | locus YJL187C, strain SWE1, active compounds read low 1.03 | locus YJR043C, strain POL32, active compounds read low 1.05
